Compounds with a hit are over-represented: about 1.2% of the library has one in this group of screens.
VLA-4 inh: inhibition in a human VLA-4 binding assay; P13612; VLA-4 expressing cells, ligand binding flow cytometry; inhibition, % (about 7 µM as worked out from the volumes in the protocol); actives 0.2% (n = 330,000); AID 2557; in the data active = inhibition above about 50%
pCIP destab: p/CIP protein destabilization; Q05BA5; F442A p/CIP-EGFP cells, EGFP fluorescence, 16 h; actives 0.01% (n = 290,000); decrease of EGFP signal, % at 10 µM; AID 1984;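 active = EGFP signal decrease of at least 30% at 10 µM or well 3 SD below plate mean, unless failing retest; inactive = the rest, including hits failing retest or dose response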
JMJD2C inh: blocks human GASC-1 demethylase activity; Q9H3R0; GST-JMJD2C(1-420) H3K9me3 demethylation, DELFIA europium; inhibition, % at 2.35 µM; actives 0.069% (n = 330,000); AID 2099;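 active = more than half of a compound's replicate wells show inhibition beyond 50%, single wells judged on their own value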;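 also: signal counts dimethyl H3K9 product captured on neutravidin plate; 0% = median of DMSO wells and 100% = 0.3 times that DMSO median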
GPR7 antag: antagonists of human GPR7 (neuropeptides B/W receptor 1); actives 1.1% (n = 290,000); GPR7-expressing cells, fluorescence antagonist assay; AID 1861; inhibition, % at 4.4 µM; P48145; in the data active = inhibition above about 16%, passing the limit was not always enough;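 also: cells stimulated with the agonist NPW; 0% = agonist with vehicle and 100% = vehicle without agonist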
GPR7 antag cf: confirmation of human GPR7 antagonists. shares compounds with GPR7 antag. GPR7-expressing cells, calcium fluorescence antagonist mode. inhibition, % at 4.4 µM. actives 52% (n = 2,400). AID 1952; in the data active = inhibition above about 24%;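 also: stimulated with the GPR7 agonist NPW; 0% = agonist plus vehicle and 100% = vehicle alone without agonist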
MCHR1 antag: MCHR1 (human) antagonism in GPR7 counter-screen; shares compounds with GPR7 antag; MCHR1-expressing cells, fluorescence antagonist assay; inhibition, % at 4.4 µM; actives 62% (n = 2,400); in the data active = inhibition above about 22%;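 also: 0% = vehicle with agonist and 100% = vehicle without agonist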
Starred values were filed as active, the others as inactive; x = not tested or not shown.

SMILES	VLA-4 inh	pCIP destab	JMJD2C inh	GPR7 antag	GPR7 antag cf	MCHR1 antag
COc1ccc(C(=O)NC(C)C2CC3CCC2C3)cc1 (stereo not drawn)	-6	-8	-1	4	x	x
COc1cc(NC(=O)CNc2cccc(S(=O)(=O)N3CCCC3)c2)cc(OC)c1	-11	-10	-7	31*	4	19
FC(F)(F)c1ccc(Oc2ccc3cc(Br)ccc3c2)nc1	10	3	-5	-10	x	x
CC(=O)c1cccc(NC(=O)CSc2nnc(C(C)N(C)C)n2-c2ccc(F)cc2)c1 (stereo not drawn)	-11	-2	-2	35*	10	-4
COc1ccc2oc(C(=O)NC3CCCCC3)c(C)c2c1	7	9	6	29*	20	30*
O=C1NC(=O)C(Cc2c[nH]c3ccccc23)N1 (stereo not drawn)	-3	3	9	-3	x	x
Cc1ccc(S(=O)(=O)Nc2ccc(NC(=O)Nc3cccc(C(F)(F)F)c3)cc2)cc1	17	-3	2	-15	x	x
CCCCN(C)C(=O)c1nc2ccccn2c1CN1CCN(C/C=C/c2ccccc2)CC1	16	-9	28	26*	29*	21
CCOC(=O)C1(Cc2ccccc2C)CCCN(C(=O)c2sccc2C)C1 (stereo not drawn)	8	-10	-8	43*	15	48*
O=C1NC(=O)C(CC(=O)N(Cc2ccco2)C2(C(=O)NC3CCCC3)CCCCC2)N1 (stereo not drawn)	2	-3	-1	11	x	x
O=[N+]([O-])c1ccc(Oc2ccc(OCc3ccccc3)cc2)nc1	-2	0	-24	61*	40*	61*
O=C(Cn1cnc2cc([N+](=O)[O-])ccc2c1=O)Nc1cccc2ccccc12	4	-12	-3	25*	17	1
O=C(Nc1ccccc1)[C@@H]1[C@@H]2C(=O)N(c3ccc(F)cc3)C(=O)[C@@H]2[C@H]2C=CC=NN21	7	-11	-32	27*	9	0
COCCNC(=S)N(CCc1c(C)[nH]c2ccc(Cl)cc12)Cc1cccs1	8	-10	x	16	x	x
Cc1cc2[nH]c(=O)c(=O)[nH]c2cc1S(=O)(=O)Nc1cccc(Cl)c1	21	-18	10	-7	x	x
O=P(OC1CCCCC1)(OC1CCCCC1)C(Nc1ccccc1)c1cccnc1 (stereo not drawn)	1	-2	-16	32*	31*	39*
CC(C)CCN1C(Nc2ccccc2)=NC[C@@H]1Cc1ccccc1	4	-18	-7	19	x	x
Cc1ccc(-c2ocnc2C(=O)N2CCN(C(=O)c3cccs3)CC2)cc1	-3	-17	1	28*	21	7
CC(=O)/C=C1/C(=O)Nc2ccccc21	21	-1	0	-10	x	x
O=C(Nc1cccc(C(F)(F)F)c1)c1cncs1	2	-8	1	16	x	x
COc1cccc(C(=O)NCC(C)(C)SCc2ccc(F)cc2)c1	3	-8	-11	-8	x	x
CN(CCOc1ccccc1Cl)Cc1ccccc1	2	-4	3	5	x	x
O=C(NC(=S)Nc1cccc([N+](=O)[O-])c1)C1CCCCC1	-5	18	-6	32*	33*	39*
Cc1cc(NC(=O)COC(=O)c2oc3c(Cl)cccc3c2C)no1	2	-9	7	27*	22	37*
Cn1c(CNC(=O)c2ccco2)nnc1SCCOc1ccccc1	x	-11	-8	-3	x	x
SMILES	VLA-4 inh	pCIP destab	JMJD2C inh	GPR7 antag	GPR7 antag cf	MCHR1 antag
C/C(=N\Nc1ccc(C(=O)O)cc1)c1ccc(S(=O)(=O)NCc2ccco2)cc1	-7	-12	26	-15	x	x
CCOC(=O)Nc1cc(C)c(Cl)cc1OC	5	0	51*	-15	x	x
Cc1ccc(C(=O)Nn2cnnc2)cc1Cl	0	-1	-14	5	x	x
CCCCn1c(=N)n(CC(=O)c2ccc(Br)s2)c2ccccc21	-4	8	1	7	x	x
CC(=O)Nc1ccc(S(=O)(=O)NCc2nc(-c3ccc(C)cc3)no2)cc1	22	-13	7	-16	x	x
N#Cc1nc(COc2ccc(F)cc2)oc1N1CCCC1	9	7	-14	14	x	x
CC1(C)CC(C(CC(=O)N2CCCC2)Cc2ccccc2)CCO1 (stereo not drawn)	12	-4	-1	23*	9	14
O=C(Nc1ccc(Cl)cc1)C1CCN(C(=O)c2ccco2)CC1	15	2	-3	-9	x	x
C=CCn1c2ccccc2c(=O)c2cc(C#Cc3ccsc3)ccc21	17	-2	-2	2	x	x
O=C(Nc1cccc(NC(=O)c2cccs2)c1)c1ccc2c(c1)OCCO2	12	4	5	-1	x	x
Cc1cccc(N2CCN(C(=O)C3CCN(c4ncnc5c4nc4n5CCCCC4)CC3)CC2)c1C	-1	-22	16	27*	25*	61*
COc1ccccc1-c1c(-c2ccc(OCC(=O)NN)cc2O)n[nH]c1C(F)(F)F	9	-4	2	-6	x	x
Cc1cc(C)c(C)c(S(=O)(=O)N2CCN(C(=O)c3ccccc3OCc3c(C)noc3C)CC2)c1C	-11	x	-2	x	x	x
O=C(Cc1cccs1)N(Cc1ccco1)C1(C(=O)NC2CCCC2)CCCCC1	5	-3	2	46*	53*	45*
CC(C)[C@H](NC(N)=O)C(=O)NCCc1ccc(Cl)cc1Cl	11	7	110	-3	x	x
CCN(Cc1ccccc1)C(=O)C(C)OC(=O)c1cc(S(=O)(=O)Nc2c(C)n(C)n(-c3ccccc3)c2=O)ccc1C (stereo not drawn)	22	-3	7	-8	x	x
O=C(Nc1ccc(S(=O)(=O)N2CCOCC2)cc1)c1ccc(S(=O)(=O)N2CCOCC2)cc1	12	6	-2	13	x	x
CN(Cc1ccccc1)S(=O)(=O)c1nnc(NC(=O)c2ccc(F)cc2)s1	4	-24	67	9	x	x
Cc1ccc(S(=O)(=O)N2CCN(CC(=O)N3CCOCC3)CC2)cc1	-4	-12	-10	-2	x	x
O=C1CCC(c2ccccc2)=NN1	2	0	-28	4	x	x
Cc1ccc(CN2C(=O)C3CCCN3c3ccc(S(=O)(=O)N4CCOCC4)cc32)cc1 (stereo not drawn)	-3	-5	35	-4	x	x
Cc1ccc(C)c(OCCn2cc(C(=O)O)c3ccccc32)c1	9	0	0	95*	6	6
Cc1ccc(SC(c2ccc(C)cc2)C(Cn2cncn2)C(=O)c2ccccc2)cc1 (stereo not drawn)	-8	-5	3	26*	3	3
CC(C)NC(=S)NCc1cccs1	16	-4	8	-21	x	x

Bioassay records deposited in PubChem BioAssay by several laboratories.
